Among all 5,500 compounds or so, about 2,000 (36%) were called active. Not shown: some 18% with an inconclusive outcome. Rule as the data show it: active = normalized growth mostly below about 0.91 (no sharp cut-off); inconclusive = no clear call, values can overlap the other calls; inactive = mostly above about 0.92. The list shows a part of the results.
Test: chemical genetic growth profiling, strain panel (AID 1159580);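 also: tested at 20 µM; growth read once vehicle control cultures reached saturation at 30 °C; 1 = growth at the plate median or of vehicle wells; lower values mean less growth of the strain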
Settings: S. cerevisiae deletion strains, growth OD

Measured: normalized growth

COc1[nH]c2ccc(F)cc2c1C(=O)OCC1CCN(CCNS(C)(=O)=O)CC1
inactive: locus YAL040C, strain CLN3, hits give low values 0.958 | locus YCL061C, strain MRC1 (second series), hits give low values 0.994 | locus YDR150W, strain NUM1, hits give low values 0.986 | locus YDR363W, strain ESC2, hits give low values 0.995 | locus YER002W, strain NOP16, hits give low values 1.01 | locus YGR078C, strain PAC10, hits give low values 1.02 | locus YJR075W, strain HOC1, hits give low values 1.01 | locus YNL153C, strain GIM3, hits give low values 1.01 | locus YNL175C, strain NOP13, hits give low values 1 | locus YNL197C, strain WHI3, hits give low values 1.02 | locus YNL224C, strain SQS1, hits give low values 1.01 | locus YOR083W, strain WHI5 (second series), hits give low values 0.993 | locus YPL241C, strain CIN2, hits give low values 1.01
